Experimental data: PubChem BioAssay (NCATS)
Results filed as inconclusive are left out. Active and inactive are the calls of the source. Calls come from the whole dose curve; as a rule, active = well fitted inhibition curve with a large enough effect; inconclusive = small, poorly fitted or top-dose-only effect; inactive = flat fitted curve, though single readings scatter.

Assays:
Assay in all cases: Cytotoxic Profiling of Annotated Libraries Using Quantitative High-Throughput Screening (AID 1296008); note: nearly all actives have a fitted effect of over 60% in size
Details in all cases: Five cell lines viability, CellTiter-Glo ATP luminescence, 48-72 h; max response: stronger effect = lower value
CRL-7250 = normal cell line; test system: CRL-7250
Summary of the method: (§1)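 Compounds were pin-transferred onto cells and incubated 48 or 72 hr at 37 degree Celsius, 95% humidity. CellTiter-Glo was added, plates sat 10 min at room temperature, then ATP-coupled luminescence was imaged as the viability read-out.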

HEK293 = test system: HEK293
Summary of the method: as §1

HaCat = test system: HaCat
Summary of the method: as §1

KB-3-1 = test system: KB-3-1
Summary of the method: as §1

NIH3T3 = test system: NIH3T3
Summary of the method: as §1

Measured: max response
% is set by controls: 0 for no effect and ±100 for the full control effect.

COc1cc(O)cc(/C=C/c2ccc(O[C@@H]3O[C@H](CO)[C@@H](O)[C@H](O)[C@H]3O)cc2)c1
inactive: CRL-7250 -0.761% | HEK293 -4.02% | HaCat 0.534% | KB-3-1 | NIH3T3 4.58%

COc1ccc(C2(O)CCC(N3CC[C@@H](NC(=O)CNC(=O)c4cccc(C(F)(F)F)c4)C3)CC2)cn1 (stereo not given in full)
inactive: CRL-7250 -18% | HEK293 -19.1% | HaCat 0.0677% | KB-3-1 -12.4% | NIH3T3 -3.76%

OC[C@H]1O[C@@H](OC(CCCCc2ccc(O)cc2)CCc2ccc(O)cc2)[C@H](O)[C@@H](O)[C@@H]1O (stereo not given in full)
inactive: CRL-7250 -35.2% | HEK293 -49.4% | HaCat -20.5% | KB-3-1 | NIH3T3 -27.4%

C[C@H](N)C(=O)N[C@@H](Cc1ccc(O)cc1)C(=O)N1CCC[C@H]1C(=O)NCC(=O)N[C@@H](CCCCN)C(=O)N[C@@H](Cc1ccccc1)C(N)=O
inactive: CRL-7250 | HEK293 2.75% | HaCat -13.5% | KB-3-1 | NIH3T3 3.32%

CCOc1ccc(NC(=S)N2CCC(C(O)(c3ccccc3)c3ccccc3)CC2)cc1
inactive: CRL-7250 -3% | HEK293 -4.42% | HaCat 1.92% | KB-3-1 | NIH3T3 -1.64%

COc1cc(/C=C/C(=O)OC[C@H]2O[C@@](CO)(O[C@H]3O[C@H](CO)[C@@H](O)[C@H](O)[C@H]3O)[C@@H](OC(=O)/C=C/c3ccc(O)c(OC)c3)[C@@H]2O)ccc1O
inactive: CRL-7250 -25.3% | HEK293 4.27% | HaCat -7.21% | KB-3-1 -7.62% | NIH3T3 0.754%

Cc1cc(Nc2nc(NC(C)c3ncc(F)cn3)ncc2Cl)n[nH]1 (stereo not given)
inactive: CRL-7250 | HEK293 -3.92% | HaCat 0.354% | KB-3-1 | NIH3T3 -5.45%

C[C@H]1CC[C@@]2(OC1)O[C@H]1CC3C4CC[C@H]5C[C@@H](O)[C@H](O)C[C@]5(C)C4=CC(=O)[C@]3(C)[C@H]1[C@@H]2C (stereo not given in full)
inactive: CRL-7250 -0.885% | HEK293 -6.34% | HaCat -0.134% | KB-3-1 0.923% | NIH3T3 -10.8%

CC1CCC2(C(=O)O)CCC3(C)C(=CCC4C5(C)CCC(O)C(C)(CO)C5CCC43C)C2C1(C)O (stereo not given)
inactive: CRL-7250 0.977% | HEK293 -24.2% | HaCat 1.16% | KB-3-1 -0.678% | NIH3T3 1.81%

CC[C@H](NC(=O)[C@H](CS(=O)(=O)CC1CC1)N[C@@H](c1ccc(F)cc1)C(F)(F)F)C(=O)C(=O)NC1CC1
inactive: CRL-7250 3.55% | HEK293 -20.2% | HaCat -1.21% | KB-3-1 3.82% | NIH3T3 -16%
